This passage reports signal change vs control minus 3*SD hit threshold (margin above threshold, higher = more increase) results from PubChem BioAssay AID1839 (Johns Hopkins Ion Channel Center, 2009).

The whole screen tested about 2,400 compounds, of which about 220 (9.2%) were called active.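 Rule for the calls: active = signal change above the mean of dofetilide-free buffer controls plus 3 SD, so a positive margin; inactive = the rest.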 This excerpt belongs to a sample that is enriched for actives.

A short description of the assay: thallium signal changes without hERG – cell-based, CHO-K1 parental line, FluxOR thallium flux, counter-screen for hERG block protection project, confirmation (AID 1839).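 Note: compounds applied alone with no dofetilide to cells lacking hERG.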 Conditions: CHO-K1 parental cells, FluxOR thallium flux fluorescence; at 10 µM.
Consider `O=C(NC(=S)N1CCCc2ccccc21)c1ccc(Br)cc1`, for which the signal change vs control minus 3*SD hit threshold (margin above threshold, higher = more increase) was -8.9% (inactive).

Regarding `CCOc1ccc2nc(N3C(=O)/C(=C/c4ccccc4)NC3=S)sc2c1`, the signal change vs control minus 3*SD hit threshold (margin above threshold, higher = more increase) is -18.8% (inactive).

Regarding `COC(=O)c1sc(NC(=S)NC(=O)c2ccc(C)cc2)nc1C`, the signal change vs control minus 3*SD hit threshold (margin above threshold, higher = more increase) is -19.1% (inactive).

For `O=c1c2ccccc2nc(-c2cccc(Cl)c2)n1O`, the signal change vs control minus 3*SD hit threshold (margin above threshold, higher = more increase) is 0.8% (active).

Take `CC12CCC(C/C1=N\N=C1\NC(=O)/C(=C\c3ccc(Cl)cc3)S1)C2(C)C` (stereo not given): the signal change vs control minus 3*SD hit threshold (margin above threshold, higher = more increase) is -20.2% (inactive).

On to `CCOC(=O)c1n[nH]n2c1nc(=S)c1ccccc12`, for which the signal change vs control minus 3*SD hit threshold (margin above threshold, higher = more increase) was 12.1% (active).

Turning to `C=CCN(CC=C)C(=S)NC(=O)c1ccc(C)c(Br)c1`, the signal change vs control minus 3*SD hit threshold (margin above threshold, higher = more increase) is 48.9% (active).

As for `Cc1ccccc1NC(=O)CN1C(=O)S/C(=C\c2ccc(-c3cccc(C(=O)O)c3C)o2)C1=O`, the signal change vs control minus 3*SD hit threshold (margin above threshold, higher = more increase) was -33.5% (inactive).

Regarding `COc1cc(NC(=O)CSc2ncnc3sc4c(c23)CCC(C)C4)c(C(=O)O)cc1OC` (stereo not given), the signal change vs control minus 3*SD hit threshold (margin above threshold, higher = more increase) was 29.8% (active).

Consider `Cc1nn(-c2cccc(C(F)(F)F)c2)c(Cl)c1/C=N/Nc1cccc(C(=O)O)c1`, for which the signal change vs control minus 3*SD hit threshold (margin above threshold, higher = more increase) was -28.4% (inactive).

On to `CCCn1c(O)c(N=NC(=O)c2ccco2)c2ccccc21`, for which the signal change vs control minus 3*SD hit threshold (margin above threshold, higher = more increase) is 29.8% (active).

Consider `COC(=O)CC1C(=O)NCCN1C(=S)NC(=O)c1sc2ccccc2c1Cl` (stereo not given), for which the signal change vs control minus 3*SD hit threshold (margin above threshold, higher = more increase) was -17.8% (inactive).

As for `CCCCOC(=O)c1ccc(NC(=S)NC(=O)c2c(Cl)cnn2C)cc1`, the signal change vs control minus 3*SD hit threshold (margin above threshold, higher = more increase) was -18.6% (inactive).

As to `CC(C)C(=O)Nc1ccc(NC(=O)CCc2ccccc2)cn1`, the signal change vs control minus 3*SD hit threshold (margin above threshold, higher = more increase) was -33.7% (inactive).

As for `CC(C)(C)NC(=O)CN(C(=O)CS(=O)CC(=O)Nc1ccc(F)cc1)c1cccc(F)c1` (stereo not given), the signal change vs control minus 3*SD hit threshold (margin above threshold, higher = more increase) is -27.9% (inactive).

For the compound `N#Cc1cccc(NC(=O)c2nc(-c3ccccc3)n(-c3ccccc3)n2)c1`, the signal change vs control minus 3*SD hit threshold (margin above threshold, higher = more increase) is -41.8% (inactive).

For the compound `CC(=O)c1c(C)c2c(n1CCN(C)C)CCCC2`, the signal change vs control minus 3*SD hit threshold (margin above threshold, higher = more increase) is -15.9% (inactive).

Turning to `Cc1cccc(C(=O)NC(=S)N2CCc3ccccc3C2)c1`, the signal change vs control minus 3*SD hit threshold (margin above threshold, higher = more increase) was -1.3% (inactive).

On to `CC(C)(C)NC(=O)C(=O)NNC(=O)c1cccc(Br)c1`, for which the signal change vs control minus 3*SD hit threshold (margin above threshold, higher = more increase) was -6.8% (inactive).

As to `CN(CCc1ccccn1)C(=O)CCC1CCCN(C(=O)c2ccsc2)C1` (stereo not given), the signal change vs control minus 3*SD hit threshold (margin above threshold, higher = more increase) is -22.3% (inactive).

As to `O=C(O)COc1ccccc1/C=C1\SC(=S)N(NC(=O)c2ccccc2O)C1=O`, the signal change vs control minus 3*SD hit threshold (margin above threshold, higher = more increase) is -20.5% (inactive).

Regarding `O=C(O)c1ccccc1NC(=O)c1cc2ccccc2oc1=O`, the signal change vs control minus 3*SD hit threshold (margin above threshold, higher = more increase) is -21.3% (inactive).

As to `CC(C)CN1C(=O)/C(=C/c2cccs2)NC1=S`, the signal change vs control minus 3*SD hit threshold (margin above threshold, higher = more increase) was 32% (active).

As for `Cc1ccc(C)c(NC(=S)NC(=O)c2cncc(Br)c2)c1`, the signal change vs control minus 3*SD hit threshold (margin above threshold, higher = more increase) is -24.9% (inactive).

Regarding `CCOC(=O)c1sc2nc(C)nc(SCC(=O)N(C)C3CCS(=O)(=O)C3)c2c1C` (stereo not given), the signal change vs control minus 3*SD hit threshold (margin above threshold, higher = more increase) is -20.4% (inactive).

For `Cc1ccc(NC(=S)NC(=O)c2sc3ccccc3c2Cl)c(C(=O)O)c1`, the signal change vs control minus 3*SD hit threshold (margin above threshold, higher = more increase) was -25.3% (inactive).

Consider `COc1ccc(-c2ccc(/C=N/NC(=O)c3cccnc3)o2)c([N+](=O)[O-])c1`, for which the signal change vs control minus 3*SD hit threshold (margin above threshold, higher = more increase) is -34.4% (inactive).

Consider `C=CCNc1sc(C(=O)C(C)(C)C)c(N)c1C#N`, for which the signal change vs control minus 3*SD hit threshold (margin above threshold, higher = more increase) is -32.1% (inactive).

As for `Cc1ccc(C(C)NC(=O)C2CCCC2)cc1C` (stereo not given), the signal change vs control minus 3*SD hit threshold (margin above threshold, higher = more increase) is 0.7% (active).

Turning to `COc1ccc2nc(/N=C/c3c(C)[nH]n(-c4ccc(C)cc4)c3=O)sc2c1`, the signal change vs control minus 3*SD hit threshold (margin above threshold, higher = more increase) was 62.6% (active).

On to `CCNC(=S)Nc1nc2c(cc1C(=O)OCC)CCCC2`, for which the signal change vs control minus 3*SD hit threshold (margin above threshold, higher = more increase) is -12.5% (inactive).

As to `Cc1cccc(C(=O)NNC(=S)NC(=O)c2ccccc2)c1`, the signal change vs control minus 3*SD hit threshold (margin above threshold, higher = more increase) is -45% (inactive).

As for `Cc1cc(C(=O)NCCN2C(=O)S/C(=C\c3cccs3)C2=O)ccc1[N+](=O)[O-]`, the signal change vs control minus 3*SD hit threshold (margin above threshold, higher = more increase) was -31.4% (inactive).

With `C/C(CC(=O)Nc1ccccn1)=N\NC(=O)C(=O)Nc1cccc(Cl)c1C`, the signal change vs control minus 3*SD hit threshold (margin above threshold, higher = more increase) was -14.9% (inactive).

With `O=C1N2CCSC2=NC1(NS(=O)(=O)c1ccccc1)C(F)(F)F` (stereo not given), the signal change vs control minus 3*SD hit threshold (margin above threshold, higher = more increase) was -19% (inactive).

With `Cc1[nH]n(-c2cccc3ccccc23)c(=O)c1/C=N/c1sc2c(c1C#N)CCC2`, the signal change vs control minus 3*SD hit threshold (margin above threshold, higher = more increase) was -19.1% (inactive).

In the case of `CCc1ccc(OCC(=O)Nc2ncn[nH]2)cc1`, the signal change vs control minus 3*SD hit threshold (margin above threshold, higher = more increase) is -35.2% (inactive).

With `CCc1ccc(/C=C/C(=O)C2C(=O)c3ccccc3C2=O)cc1`, the signal change vs control minus 3*SD hit threshold (margin above threshold, higher = more increase) was 15.2% (active).

Turning to `O=C(NC(=S)Nc1ccc(N2CCCCC2)cc1)c1ccco1`, the signal change vs control minus 3*SD hit threshold (margin above threshold, higher = more increase) is 9.4% (active).

In the case of `CCOc1ccc(NC(=O)CSc2nc3nc(C)cc(C)n3n2)cc1`, the signal change vs control minus 3*SD hit threshold (margin above threshold, higher = more increase) was -31.5% (inactive).

Consider `S=c1nc(-c2ccccc2)c(-c2ccccc2)n[nH]1`, for which the signal change vs control minus 3*SD hit threshold (margin above threshold, higher = more increase) was -37% (inactive).

Take `COc1ccc(C(=O)N(CN2CCCC2=O)c2ccc(C)cc2)cc1`: the signal change vs control minus 3*SD hit threshold (margin above threshold, higher = more increase) is -4.3% (inactive).

`C=CCn1c2ccccc2c(=O)c2cc(C#Cc3ccsc3)ccc21`: the signal change vs control minus 3*SD hit threshold (margin above threshold, higher = more increase) is -24.5% (inactive).

With `COC(=O)c1sc(NC(=S)NC(=O)c2ccccc2F)nc1C`, the signal change vs control minus 3*SD hit threshold (margin above threshold, higher = more increase) was -6.2% (inactive).

Take `COc1ccc(C(=O)CC(=O)C(=O)Nc2ccc(C)c(Cl)c2)cc1`: the signal change vs control minus 3*SD hit threshold (margin above threshold, higher = more increase) was -23% (inactive).

As to `O=C(NC(=S)N1CCN(c2ccccc2)CC1)c1ccccc1`, the signal change vs control minus 3*SD hit threshold (margin above threshold, higher = more increase) is -8.7% (inactive).

Consider `Cc1ccc(S(=O)(=O)NC(=S)NC2CCCCC2)cc1`, for which the signal change vs control minus 3*SD hit threshold (margin above threshold, higher = more increase) was -13% (inactive).

`CCn1c(=S)[nH]c2sc3c(c2c1=O)CCCCC3`: the signal change vs control minus 3*SD hit threshold (margin above threshold, higher = more increase) was 37.1% (active).

For `CCCCOC(=S)NC(=O)c1sc2ccccc2c1Cl`, the signal change vs control minus 3*SD hit threshold (margin above threshold, higher = more increase) is 24.5% (active).

For the compound `O=C(NN=C1c2ccccc2-c2ccccc21)c1ccccc1`, the signal change vs control minus 3*SD hit threshold (margin above threshold, higher = more increase) was -27.5% (inactive).

As for `COc1ccc(C(=O)Nc2ccccc2C(=O)O)cc1Cl`, the signal change vs control minus 3*SD hit threshold (margin above threshold, higher = more increase) was -30.4% (inactive).

Turning to `CCOc1ccc(C(=O)N(CN2CCCC2=O)c2ccc(C)cc2)cc1`, the signal change vs control minus 3*SD hit threshold (margin above threshold, higher = more increase) was 7.5% (active).

`Cc1cccc(/C=N/NC(=O)c2cc(Br)ccc2O)n1`: the signal change vs control minus 3*SD hit threshold (margin above threshold, higher = more increase) is -26.5% (inactive).

Consider `CCC1CCCCN1C(=S)NC(=O)c1cccs1` (stereo not given), for which the signal change vs control minus 3*SD hit threshold (margin above threshold, higher = more increase) is -31.1% (inactive).

With `COc1ccc(C(=O)NNC(=O)C(=O)Nc2cccc3ccccc23)cc1`, the signal change vs control minus 3*SD hit threshold (margin above threshold, higher = more increase) was 12.2% (active).

For `CSc1nc2c(c(=O)[nH]1)C(c1ccc(Cl)cc1)CC(=O)N2` (stereo not given), the signal change vs control minus 3*SD hit threshold (margin above threshold, higher = more increase) was -31.6% (inactive).

On to `Cc1cc(Br)c(NC(=O)COC(=O)C2CC2C)c(Br)c1` (stereo not given), for which the signal change vs control minus 3*SD hit threshold (margin above threshold, higher = more increase) was -27.2% (inactive).

For `O=C(NCC(c1cccs1)N1CCOCC1)c1cc(S(=O)(=O)N2CCOCC2)ccc1F` (stereo not given), the signal change vs control minus 3*SD hit threshold (margin above threshold, higher = more increase) was -28.4% (inactive).

On to `COC(=O)CSc1nc(N2CCCCC2)c2c(c1C#N)CCCC2`, for which the signal change vs control minus 3*SD hit threshold (margin above threshold, higher = more increase) is -8.9% (inactive).

Regarding `CCn1c(SCC(=O)NC(=O)NCc2ccco2)nc2sc(C)c(C)c2c1=O`, the signal change vs control minus 3*SD hit threshold (margin above threshold, higher = more increase) is -17.8% (inactive).

`CC1=CN2C(=N)/C(=C/c3ccc(Sc4ccc(Cl)cc4)o3)C(=O)N=C2S1`: the signal change vs control minus 3*SD hit threshold (margin above threshold, higher = more increase) is -23.1% (inactive).

Regarding `CC(=O)OCC1O[C@@H](O[C@@H]2C[C@H]3C(C)(C)[C@H](OC(C)=O)CC[C@]3(C)[C@H]3CC[C@]45C[C@]4(CC[C@H]5[C@@H](C)C[C@@H](O)[C@H](O)C(C)(C)O)[C@@]32C)[C@H](O)[C@@H](O)[C@@H]1O` (stereo not given in full), the signal change vs control minus 3*SD hit threshold (margin above threshold, higher = more increase) was -4.8% (inactive).

As to `O=C(CCC(=O)Nc1ccccc1)NNC(=O)c1ccco1`, the signal change vs control minus 3*SD hit threshold (margin above threshold, higher = more increase) was -34.1% (inactive).

For the compound `COC(=O)c1sccc1NC(=S)N1CCN(C)CC1`, the signal change vs control minus 3*SD hit threshold (margin above threshold, higher = more increase) is -34.3% (inactive).

In the case of `O=C(NCc1cccs1)C1CC(c2ccc(F)cc2)=NO1` (stereo not given), the signal change vs control minus 3*SD hit threshold (margin above threshold, higher = more increase) was -40.3% (inactive).

For the compound `O=C(O)/C=C/C(=O)Nc1ccc(OC(F)(F)F)cc1`, the signal change vs control minus 3*SD hit threshold (margin above threshold, higher = more increase) was -22.2% (inactive).

Regarding `O=c1[nH]c(SCc2cccc(Cl)c2)nc2ccccc12`, the signal change vs control minus 3*SD hit threshold (margin above threshold, higher = more increase) was -29.3% (inactive).

For the compound `Oc1c(Cl)cc(Cl)cc1/C=N/c1nccs1`, the signal change vs control minus 3*SD hit threshold (margin above threshold, higher = more increase) is -6.3% (inactive).

`O=C(N/N=C1/C(=O)c2cccc3cccc1c23)c1ccc(Cl)cc1`: the signal change vs control minus 3*SD hit threshold (margin above threshold, higher = more increase) is 41.5% (active).

In the case of `Cc1ccc(C(=O)n2c(-c3ccccc3)cnc2SCC(=O)Nc2ccc(C)cc2C)cc1`, the signal change vs control minus 3*SD hit threshold (margin above threshold, higher = more increase) is -8.7% (inactive).
